system: Carnobacterium 1 (Carnobacterium gallinarum); assay: relative growth (AUC of 72 h growth curve relative to DMSO control, dAUC) (ratio); higher = more growth (less inhibition), active = hit call of the paper; settings: 20 µM
Protocol: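 Environmental bacterial isolates (Iceland stream sediment and Silwood Park soil) and whole stream-sediment communities were grown in LB from a 1:100 dilution with each pesticide at 20 µM (1% DMSO). A600 was read hourly for 72 h and the area under a spline-fitted growth curve (AUC) was computed. dAUC is the mean AUC of 3 biological replicates divided by the mean AUC of the DMSO controls. Significance was tested by Dunnett's test against the DMSO control.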

Compound	relative growth
N#Cc1sc2c(=O)c3ccccc3c(=O)c=2sc1C#N	0.62 (inactive)
Cc1nnc(-c2ccccc2)c(=O)n1N	0.953 (inactive)
Cc1cc(C(C#N)c2ccc(Cl)cc2)c(Cl)cc1NC(=O)c1cc(I)cc(I)c1O (stereo not given)	0.0215 (active)
CC(Oc1ccc(Oc2nc3ccc(Cl)cc3o2)cc1)C(=O)O (stereo not given)	1.36 (inactive)
CC(C1CC1)C(O)(Cn1cncn1)c1ccc(Cl)cc1 (stereo not given)	1.34 (inactive)
COP(=S)(OC)SCN1C(=O)c2ccccc2C1=O	1.04 (inactive)
CNC(=O)CSP(=S)(OC)OC	0.894 (inactive)
C[C@@H]1[C@@H](c2ccc(Cl)cc2)SC(=O)N1C(=O)NC1CCCCC1	0.881 (inactive)
CC(Oc1ccc(Oc2ncc(C(F)(F)F)cc2Cl)cc1)C(=O)O (stereo not given)	1.23 (inactive)
CCCCOC(=O)[C@H](C)Oc1ccc(Oc2ccc(C#N)cc2F)cc1	0.961 (inactive)
CC(C)NC(=O)N1CC(=O)N(c2cc(Cl)cc(Cl)c2)C1=O	1.02 (inactive)
CSc1nc(NC(C)C)nc(NC(C)C)n1	0.71 (inactive)
CC1(C)CON(Cc2ccccc2Cl)C1=O	0.914 (inactive)
C[N+]1(C)CCCCC1	1.2 (inactive)
CC1(C)C(C=C(Cl)Cl)C1C(=O)OC(C#N)c1ccc(F)c(Oc2ccccc2)c1 (stereo not given)	0.865 (inactive)
Cc1c(COC(=O)[C@@H]2[C@H](/C=C(\Cl)C(F)(F)F)C2(C)C)cccc1-c1ccccc1 (racemic)	1.17 (inactive)
CC(C)OC(=O)C(C(=O)OC(C)C)=C1SCCS1	0.826 (inactive)
Nc1c([N+](=O)[O-])ccc(Oc2ccccc2)c1Cl	0.792 (inactive)
COC(=O)NC(=S)Nc1ccccc1NC(=S)NC(=O)OC	0.745 (inactive)
CCNC(=O)NC(=O)/C(C#N)=N/OC	0.965 (inactive)

Compound	relative growth
CCc1cc(C)cc(CC)c1-c1c(OC(=O)C(C)(C)C)n2n(c1=O)CCOCC2	1.01 (inactive)
COC(=O)N(OC)c1ccccc1COc1ccn(-c2ccc(Cl)cc2)n1	1.36 (inactive)
CC1(C)C(C=C(Cl)Cl)C1C(=O)OC(C#N)c1cccc(Oc2ccccc2)c1 (stereo not given)	1.32 (inactive)
CCCC(Cn1cncn1)c1ccc(Cl)cc1Cl (stereo not given)	1.13 (inactive)
CNC(=O)c1cc(C#N)cc(C)c1NC(=O)c1cc(Br)nn1-c1ncccc1Cl	0.896 (inactive)
Fc1ccc(Oc2ccnc3cc(Cl)cc(Cl)c23)cc1	1.13 (inactive)
COC(=O)c1ccccc1S(=O)(=O)NC(=O)Nc1nc(C)nc(OC)n1	1.2 (inactive)
CC(C)N1C(=O)c2ccccc2NS1(=O)=O	0.693 (inactive)
Cc1cc(C2CC2)nc(Nc2ccccc2)n1	0.909 (inactive)
CCOCN(C(=O)CCl)c1c(C)cccc1CC	1 (inactive)
CO/C=C(/C(=O)OC)c1ccccc1COc1cccc(C(F)(F)F)n1	0.98 (inactive)
COC(=O)Nc1nc2ccccc2[nH]1	1.1 (inactive)
CCCCc1c(C)nc(NCC)nc1OS(=O)(=O)N(C)C	0.861 (inactive)
CCc1cnc(C2=NC(C)(C(C)C)C(=O)N2)c(C(=O)O)c1 (stereo not given)	1.06 (inactive)
CC1(C)[C@H](C(=O)O[C@H](C#N)c2cccc(Oc3ccccc3)c2)[C@@H]1C=C(Br)Br	1.47 (inactive)
CS(=O)(=O)NC(=O)c1cc(Oc2ccc(C(F)(F)F)cc2Cl)ccc1[N+](=O)[O-]	0.908 (inactive)
O=[N+]([O-])/N=C1\NCCN1Cc1ccc(Cl)nc1	1.26 (inactive)
N#Cc1nn(-c2c(Cl)cc(C(F)(F)F)cc2Cl)c(N)c1[S+]([O-])C(F)(F)F (stereo not given)	0.821 (inactive)
CC(C)CC(C)c1sccc1NC(=O)c1cn(C)nc1C(F)(F)F (stereo not given)	0.721 (inactive)
CCOCn1c(-c2ccc(Cl)cc2)c(C#N)c(Br)c1C(F)(F)F	1.16 (inactive)

Reference: the supplement of paper PMC12067926
